# ADAM10 inh: human ADAM10 inhibitors, primary screen, biochemical, QFRET, HTS | Disintegrin and metalloproteinase domain-containing protein 10 (Homo sapiens), O14672 | recombinant ADAM10, EDANS/DABCYL FRET peptide cleavage, 3 h | inhibition, % at 7 µM | hit rate 0.62% among 370,000;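 active = inhibition above a per-campaign cutoff equal to the mean of compounds falling between control-based bounds plus 3 SD, cut at about 20% in these data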;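 also: 0% = DMSO wells while the 100% control is not disclosed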
# ADAM17 inh: ADAM17 inhibitors, primary screen, biochemical, QFRET; Disintegrin and metalloproteinase domain-containing protein 17 (Homo sapiens), P78536; recombinant ADAM17, EDANS/DABCYL FRET peptide cleavage; inhibition, % at 6.95 µM; hit rate 0.83% among 370,000; AID 720648, 2013;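 active = inhibition above the mean of compounds lying between control limits plus 3 SD, set per campaign, cut at about 8.5% in these data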;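 also: 0% = DMSO-only wells as the low control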
# FAS TE block: FAS thioesterase domain inhibitors, primary screen, biochemical, fluorescence intensity, uHTS | Fatty acid synthase (Homo sapiens), P49327 | AID 602261, 2012 | inhibition, % at 15 µM | recombinant FAS-TE, OMFH fluorogenic substrate, fluorescence endpoint | hit rate 0.67% among 360,000;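 active = compounds whose normalised, plate-corrected inhibition of enzyme fluorescence in the single-dose primary screen is 50% or more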;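 also: 0% = DMSO with enzyme and 100% = substrate without enzyme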
# GRIN3A LBD mod: binders of NR3A ligand-binding domain, primary screen, biophysical, differential scanning fluorimetry, uHTS; Glutamate receptor ionotropic, NMDA 3A (GRIN3A) ligand-binding domain; NR3A LBD differential scanning fluorimetry, Tm shift; 0% = protein alone, 100% = glycine-bound protein; Tm shift relative to glycine control, % at 25 µM; hit rate 2.5% among 340,000;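 active = melting temperature shift of at least 10% of the positive control shift, at one fixed dose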
# aDG glyco up: activators of alpha-DG glycosylation, primary screen, uHTS, Pro5-aDG cells, AlphaScreen. alpha-DG glycosylation AlphaScreen (IIH6); 0% Pro5, 100% B10-LARGE cell signal. activation, % at 10 µM. hit rate 0.22% among 360,000;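 active = activation of at least 8% versus controls, or a plate z-score of at least 8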;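 also: Pro5 are CHO cells carrying HIG-tagged alpha-DG that lacks glycosylation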
# FAS-TE inh conf: FAS thioesterase domain inhibitors, confirmation, biochemical, fluorescence intensity, single concentration; shares compounds with FAS TE block; recombinant FAS-TE, OMFH fluorogenic substrate; inhibition, % at 15 µM; hit rate 45% among 2,300;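 active = compounds inhibiting the enzyme by at least 50% at 15 µM in any one of the replicates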;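 also: 0% = enzyme with DMSO only and 100% = wells lacking enzyme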
# Starred values were filed as active, the others as inactive; i = inactive; . = not tested or not shown. Most compounds without a hit are left out; they make up all but 4% or so of the library.
SMILES,ADAM10 inh,ADAM17 inh,FAS TE block,GRIN3A LBD mod,aDG glyco up,FAS-TE inh conf
COc1ccc(-c2cn(Cc3ccc(C(N)=O)cc3)c(CCN)n2)cc1,-22,-14,-12,-2,0,.
C=CCNC(=O)/C(C#N)=C\c1cc(Cl)c(O)c(OCC)c1,6,3,-10,-11,0,.
COC(=O)N/N=C/c1c(C)c(C(=O)c2ccc(F)cc2)n2ccccc12,-2,-6,-2,1,0,.
O=C(Cc1ccc(S(=O)(=O)N2CCOCC2)s1)N1CCN(S(=O)(=O)c2ccccc2[N+](=O)[O-])CC1,-6,-3,87*,0,0,83*
Cc1cccc(C)c1N1CCN(c2nc(N(C)C)oc(=O)c2C#N)CC1,0,-3,56*,3,0,17
O=C(CCNc1ccc(Br)cc1)c1cccc([N+](=O)[O-])c1,12,-3,64*,-3,0,53*
COCCn1c(SCc2cccc([N+](=O)[O-])c2)nc2ccccc2c1=O,5,1,51*,1,0,12
Cc1ccc(C(=O)NCCCNC(=O)COc2ccc(Cl)c(C)c2)cn1,-6,-4,0,1,0,.
NS(=O)(=O)c1ccc(-c2ccc(/C=N/Nc3ccc(C(=O)O)cc3)o2)cc1,-42,-21,-4,3,0,.
COc1ccccc1N(CC(=O)NC(C)(C)C)C(=O)CCC(=O)Nc1ccccn1,0,-3,-4,-4,0,.
COc1ccc(CCC(=O)Nc2cccc(Cl)c2)cc1,-3,-2,10,-2,0,.
Cc1ccccc1C(=O)NC(C)C1CC2CCC1C2 (configuration not stated),-3,-6,-4,-1,0,.
O=C(O)c1ccc(N/N=C/c2ccc(-c3ccc(Cl)cc3Cl)o2)cc1,-16,-8,75*,3,0,78*
COc1ccc(-c2csc(NC(=O)c3ccccc3NS(=O)(=O)c3ccc(F)c(F)c3)n2)cc1,-1,1,58*,16*,0,19
O=C(COc1ccc(Cl)cc1)Nc1ccc(C(=O)O)cc1NC(=O)COc1ccc(Cl)cc1,0,2,51*,10*,0,66*
CC(=O)NNc1nc(-c2ccccc2)cs1,-8,-1,70*,-4,0,55*
CC(C)(C)c1ccc(Cn2cnc(-c3ccc([N+](=O)[O-])cc3)c2)cc1,5,4,51*,7,1,31
O=C(CN1CC(c2ccccc2)CC1=O)N/N=C/c1cc(Br)ccc1O (configuration not stated),-106,-29,69*,-4,1,85*
COc1ccc(C2CN=NC23CCc2ccccc2C3=O)cc1 (configuration not stated),1,0,17,-1,0,.
Cc1ccc(S(=O)(=O)Oc2ccc(/C=C(/NC(=O)c3ccccc3)C(=O)Nc3ccccc3)cc2)cc1,9,2,55*,0,0,18
CCN(CC)S(=O)(=O)c1ccc(N2CCOCC2)c(NC(=O)C(=O)c2c(-c3ccccc3)cc3ccccn23)c1,3,0,54*,1,-1,34
CC(=O)c1ccc(NS(=O)(=O)c2ccc3ccccc3c2)cc1,-4,-1,-10,-13,0,.
O=C(O)c1cccc(S(=O)(=O)NCC(=O)N2CCN(c3ccccn3)CC2)c1,-2,-1,.,.,.,.
CC1=C(O)C(=O)C(c2c(C)cc(C)c(Br)c2C)=C(O)C1=O,-15,-9,68*,.,0,78*
Cc1ccc(S(=O)(=O)N2C[C@H]3[C@H]4C(=O)N(C5CCCCC5)C(=O)[C@H]4CC(=O)[C@H]3[C@@H]2c2cccc3ccccc23)cc1,4,-3,97*,.,0,10
SMILES,ADAM10 inh,ADAM17 inh,FAS TE block,GRIN3A LBD mod,aDG glyco up,FAS-TE inh conf
COc1ccc(C(=O)OCC(=O)c2c[nH]c3ccccc23)cc1OC,-6,-7,-6,1,1,.
O=C(NC1CCCCN(Cc2ccc(OC(F)(F)F)cc2)C1=O)c1cccc(F)c1 (configuration not stated),1,-1,.,.,.,.
COc1ccc(-c2[nH]n(-c3ccc([N+](=O)[O-])cc3)c(=O)c2C=NCc2ccccc2)cc1,-13,-4,54*,-1,0,1
Cc1cc(SCC(=O)c2ccc3c(c2)OCO3)nc2ccccc12,8,5,28,-1,0,.
COCCn1c(=NC(=O)c2nc3ccccc3s2)sc2cc(S(C)(=O)=O)ccc21,-12,0,3,2,0,.
COc1ccc(NC(=O)/C(Cl)=C(/Cl)S(=O)Cc2ccc(Cl)cc2)cn1 (configuration not stated),-5,-1,62*,0,-1,68*
N#Cc1ccccc1Sc1ccccc1C(=O)Nc1ccc(Br)cc1,16,6,51*,0,0,-7
CCOC(=O)C1CCN(c2nc3c(C)cccn3c(=O)c2/C=C(\C#N)S(=O)(=O)c2ccccc2)CC1,6,1,65*,1,3,5
O=C(/C=C/Nc1ccc(S(=O)(=O)Nc2ncccn2)cc1)c1ccc(Cl)c(Cl)c1,0,1,-8,3,0,.
O=C(O)CCCCCNc1nc2ncn(Cc3ccccc3)c2c(=O)[nH]1,3,-3,-10,-1,0,.
CS(=O)(=O)c1ccc(C(=O)OCC(=O)NC(=O)C2COc3ccccc3O2)cc1[N+](=O)[O-] (configuration not stated),-10,-3,1,-2,0,.
Nc1ccccc1-c1nc2ccccc2[nH]1,i,i,-4,-11,0,.
Cc1ccc(NC2(c3nnnn3-c3c(C)cccc3C)CCCCC2)cc1,4,6,54*,5,0,30

# Screening data (PubChem)
